Assay results taken from PubChem BioAssay (Tox21).
Inconclusive results are not listed. Values without a mark were called inactive. Activity calls are given as the source filed them. The call rests on the fitted dose curve; in most records, active means well fitted inhibition curve with a large enough effect in the repeat runs; inconclusive means weak or mixed curves; inactive means flat fitted curve, though single readings scatter.

target: Voltage-gated inwardly rectifying potassium channel KCNH2 (Homo sapiens) (UniProt Q12809); test: Human Ether-a-go-go-Related Gene (hERG) channel small molecule antagonists: fluorescence cell-based qHTS assay (AID 1671200); conditions: hERG-U2OS cells, FluxOR thallium flux fluorescence; series mostly up to 76.8 µM; activity change, negative = inhibition: at the top concentration; further: nearly all actives have a fitted effect of over 50% in size
Excerpt: National Center for Advancing Translational Sciences [NCATS]
U.S. Environmental Protection Agency [EPA]
National Institutes of Environmental Health Sciences [NIEHS]
National Toxicology Program [NTP]
U.S. Food and Drug Administration [FDA]
Mutations in the hERG channel cause Long QT (LQT) syndrome. LQT syndrome is a cardiac disorder which can cause ventricle arrhythmia and sudden death. Additionally, compounds which block the hERG channel can cause acquired LQT syndrome. Several FDA approved drugs have been removed from the market due to their hERG blocking activity. A cell-based hERG channel inhibition assay can be used to screen chemical compounds that inhibit hERG channel. This assay measures hERG channel activity using thallium ions as surrogate ions to measure potassium into the cells.
Tox21 Assay Protocol Summary:
hERG-U2OS cells were resuspended in culture medium and dispensed into 1536-well, black wall/clear-bottom plates at 1000cells/well/3uL using a Multidrop Combi dispenser (Thermo Fisher, Waltham, MA). After plates were incubated at 37 C overnight, 3 uL of Loading Buffer provided by FluxOR II Potassium Ion Channel Assay kit (Thermo, Carlsbad, CA) was added to each well. The assay plates were then incubated at room temperature in the dark for 1h. […] After the assay plates were incubated at room temperature for 10 min, 1 uL of Stimulus Buffer provided by FluxOR II Potassium Ion Channel Assay kit was added into each well and fluorescence intensity (480nm excitation/540nm emission) was continuously measured for 2 min at 1 second intervals using a Functional Drug Screening System (FDSS) 7000EX kinetic plate reader (Hamamatsu, Japan).
On the % scale 0 is the no-effect control and ±100 the full control effect; potency means the concentration at half of the fitted maximal effect.

Chain of Voltage-gated inwardly rectifying potassium channel KCNH2 (Homo sapiens) (Q12809 whole entry, looked up): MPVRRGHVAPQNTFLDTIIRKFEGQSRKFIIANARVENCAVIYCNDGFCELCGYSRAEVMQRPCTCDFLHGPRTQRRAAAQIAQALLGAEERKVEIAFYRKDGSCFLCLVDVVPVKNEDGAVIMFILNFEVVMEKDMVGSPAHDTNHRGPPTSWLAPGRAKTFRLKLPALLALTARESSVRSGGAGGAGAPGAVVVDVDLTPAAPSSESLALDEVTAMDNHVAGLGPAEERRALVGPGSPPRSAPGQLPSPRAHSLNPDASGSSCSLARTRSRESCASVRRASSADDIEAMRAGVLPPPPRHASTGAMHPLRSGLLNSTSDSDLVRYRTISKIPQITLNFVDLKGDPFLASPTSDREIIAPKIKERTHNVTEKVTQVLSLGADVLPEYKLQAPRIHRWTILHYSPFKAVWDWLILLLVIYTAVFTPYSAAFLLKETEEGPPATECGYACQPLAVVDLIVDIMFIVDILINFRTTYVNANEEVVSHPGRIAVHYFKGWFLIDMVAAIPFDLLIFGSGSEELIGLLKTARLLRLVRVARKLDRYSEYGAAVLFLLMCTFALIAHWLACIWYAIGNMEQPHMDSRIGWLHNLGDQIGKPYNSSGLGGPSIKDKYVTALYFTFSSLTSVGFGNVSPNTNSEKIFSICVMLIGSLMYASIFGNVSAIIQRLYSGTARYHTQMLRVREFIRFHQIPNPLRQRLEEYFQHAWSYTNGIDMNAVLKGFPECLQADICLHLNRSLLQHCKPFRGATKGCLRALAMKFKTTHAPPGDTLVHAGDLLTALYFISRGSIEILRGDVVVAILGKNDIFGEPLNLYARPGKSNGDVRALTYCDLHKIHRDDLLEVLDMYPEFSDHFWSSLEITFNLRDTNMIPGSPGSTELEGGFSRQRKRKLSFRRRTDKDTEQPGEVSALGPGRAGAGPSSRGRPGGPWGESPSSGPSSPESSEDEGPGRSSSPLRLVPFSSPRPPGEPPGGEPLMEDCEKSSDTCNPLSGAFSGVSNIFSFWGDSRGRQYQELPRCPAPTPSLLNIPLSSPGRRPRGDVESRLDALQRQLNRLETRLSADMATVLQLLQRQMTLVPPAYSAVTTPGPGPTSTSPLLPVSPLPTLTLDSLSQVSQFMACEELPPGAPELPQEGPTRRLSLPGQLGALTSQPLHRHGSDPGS

Structure (SMILES) | activity change, negative = inhibition | Potency
Cc1oc2c(NC(=O)c3c(Cl)cccc3Cl)cccc2c1C(C)(C)O | -19.2% | 
O=[N+]([O-])c1cccc(S(=O)(=O)O)c1 |  | 22.2 µM (active)
Cc1ccc(C(=O)Oc2ccc(C(O)CNC(C)(C)C)cc2OC(=O)c2ccc(C)cc2)cc1 (stereo not given) |  | 6.74 µM (active)
Brc1c2ccccc2c(Br)c2ccccc12 | -0.46% [at 6.97 µM] | 
CCOc1ccc(N=Nc2ccc(/C=C/c3ccc(N=Nc4ccc(OCC)cc4)cc3S(=O)(=O)O)c(S(=O)(=O)O)c2)cc1 | 2.79% | 
C/C=C(/C(=C/C)c1ccc(OC(C)=O)cc1)c1ccc(OC(C)=O)cc1 | -17.2% [at 35.3 µM] | 
O=C1[C@H]2CCCC[C@H]2C(=O)N1CCCCN1CCN(c2nsc3ccccc23)CC1 |  | 8.49 µM (active)
CCCCO | 5.23% | 
Cc1oc(-c2ccccc2)nc1CCOc1cccc2c1ccn2CCC(=O)O | 1.94% | 
CC1=CC[C@H](C(C)C)C=C1 | -5.26% | 
CCOC(=O)NCCOc1ccc(Oc2ccccc2)cc1 |  | 43.6 µM (active)
CCC(C)O (stereo not given) | -0.954% | 
O=C(O)C1(C(=O)O)CCC1.[NH2-].[NH2-].[Pt+2] | -2.63% [at 35.3 µM] | 
CCCCC | -5.19% | 
C=CC(=O)OCCOCCOC(=O)C=C | 24.6% | 
CN1Cc2cc(C(=O)N3CCC(C4CCNCC4)CC3)ccc2NC(CC(=O)O)C1=O (stereo not given) | 5.97% [at 35.3 µM] | 
CCN(CC)CCOC(=O)C(c1ccccc1)C1CCCCC1 (stereo not given) |  | 6.01 µM (active)
COc1cc(C(=O)OCCCN2CCCN(CCCOC(=O)c3cc(OC)c(OC)c(OC)c3)CC2)cc(OC)c1OC |  | 6.01 µM (active)
O=C(O)C(S)C(S)C(=O)O (stereo not given) | 0.774% [at 35.3 µM] | 
NCCCN1CCOCC1 | 1.54% | 

Structure (SMILES) | activity change, negative = inhibition | Potency
O=C1OC(=O)C2C3C=CC(C3)C12 (stereo not given) | -0.0038% | 
COc1cc2nc(N(C)CCCNC(=O)C3CCCO3)nc(N)c2cc1OC (stereo not given) | 1.3% [at 35.3 µM] | 
CCCCC1=NC2(CCCC2)C(=O)N1Cc1ccc(-c2ccccc2-c2nn[nH]n2)cc1 | 12.4% [at 35.3 µM] | 
CN(C)CCN(Cc1ccsc1)c1ccccn1 | 3.29% [at 35.3 µM] | 
CCCCCCCCCCCCN1CCCCCC1=O | -3.91% | 
CN(C)CCN(Cc1ccc(Cl)cc1)c1ccccn1 |  | 2.39 µM (active)
CCCCc1ncc(/C=C(\Cc2cccs2)C(=O)O)n1Cc1ccc(C(=O)O)cc1 | -3.49% [at 35.3 µM] | 
CC(COCCO)OCCO (stereo not given) | -3.2% | 
O=C(c1ccc(F)cc1)C1CCN(CCn2c(=S)[nH]c3ccccc3c2=O)CC1 |  | 0.601 µM (active)
CCN(CC)c1ccc2c(-c3ccccc3C(=O)O)c3ccc(=[N+](CC)CC)cc-3oc2c1 | -21.3% | 
O=[N+]([O-])c1ccc(NCCO)c(OCCO)c1 | -2.43% | 
O=C(CS)Nc1ccccc1 | 2.08% [at 35.3 µM] | 
C/C=C/C=C/CO | 2.23% | 
CN1CCN(C(c2ccccc2)c2ccccc2)CC1 | -25.7% [at 35.3 µM] | 
CCC(=O)O[C@]1(C(=O)CCl)[C@@H](C)C[C@H]2[C@@H]3CCC4=CC(=O)C=C[C@]4(C)[C@@]3(F)[C@@H](O)C[C@@]21C | -1.16% [at 35.3 µM] | 
Cc1cc(C(=O)O)ccc1[N+](=O)[O-] | -0.581% | 
C=CCOC(=O)CCC1CCCCC1 | -10.6% | 
CN(C)CCCN1c2ccccc2Sc2ccccc21 |  | 9.52 µM (active)
Cc1cccc(C)c1NC(=O)CN(CC(=O)O)CC(=O)O | 0.677% [at 35.3 µM] | 
CCCCCCCCCc1ccc(OCCOCCO)cc1 |  | 8.17 µM (active)
